IDH1 R132H inh: human IDH1 R132H inhibition | O75874 | IDH1-R132H enzyme, NADPH consumption, diaphorase/resazurin fluorescence | Potency, µM (series often up to 76.6 µM), inactives show at the top dose activity change, negative = inhibition, most hits filed as inhibitors | 390,000 tested, 0.093% active | AID 602179; note: nearly all actives have a fitted effect of over 65% in size
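IDH1-R132H (0.5 ug/mL dispensed) in pH 7.5 Tris buffer was preincubated 30 min with compound, then given a substrate mix of 0.016 mM NADPH and 2 mM alpha-KG for 80 min at room temperature; remaining NADPH was read by diaphorase/resazurin fluorescence.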
PLK1 PBD block: PLK1 (human) polo-box domain binding inhibition; P53350; Potency, µM, for the others: max response, negative = inhibition, actives largely listed as inhibitors; Plk1 PBD binding of FITC phosphopeptide, fluorescence polarization; 360,000 tested, 2.8% active; note: series mostly up to about 57 µM; nearly all actives have a fitted effect of over 65% in size
Target sequence (P53350 whole entry, looked up, the tested form may be a part): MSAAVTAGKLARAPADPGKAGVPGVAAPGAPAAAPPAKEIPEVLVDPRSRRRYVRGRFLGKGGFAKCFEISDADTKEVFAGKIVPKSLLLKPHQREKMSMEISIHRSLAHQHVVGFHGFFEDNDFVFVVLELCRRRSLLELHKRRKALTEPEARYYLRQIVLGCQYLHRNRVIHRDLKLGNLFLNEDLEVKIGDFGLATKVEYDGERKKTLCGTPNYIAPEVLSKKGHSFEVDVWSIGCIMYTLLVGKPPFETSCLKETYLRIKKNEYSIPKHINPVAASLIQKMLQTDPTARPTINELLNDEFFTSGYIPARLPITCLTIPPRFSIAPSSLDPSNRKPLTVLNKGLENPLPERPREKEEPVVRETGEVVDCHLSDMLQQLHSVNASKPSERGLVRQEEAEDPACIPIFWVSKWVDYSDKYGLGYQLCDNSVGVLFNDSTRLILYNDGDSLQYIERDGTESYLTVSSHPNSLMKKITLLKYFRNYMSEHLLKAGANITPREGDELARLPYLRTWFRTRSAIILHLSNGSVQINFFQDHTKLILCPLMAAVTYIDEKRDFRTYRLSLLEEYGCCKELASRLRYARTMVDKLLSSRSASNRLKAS
TrxR1 substrate: rat thioredoxin reductase 1 substrate activity | purified TrxR1 substrate turnover, NADPH consumption readout | Potency, µM (highest dose often 114 µM), inactives show top-dose activity change, negative = substrate turnover | 390,000 tested, 0.01% active | AID 588456; note: nearly all actives have a fitted effect of over 50% in size
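Rat TrxR1, dispensed at 90 nM, was prereduced with 400 uM NADPH (final) for 5 min at ~22 deg C, then incubated with compound 15 min before 400 uM selenite. A first-read NADPH fluorescence drop versus no-compound background flagged substrates.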
VDR inh: blocks the human vitamin D receptor. Potency, µM, for inactives: max response, negative = inhibition, hits mostly inhibitors. VDR-SRC2-3 peptide fluorescence polarization, 2 h. AID 504847. P11473. 400,000 tested, 0.93% active
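Signal is fluorescence polarization, reporting how far test compounds block the interaction of VDR with the SRC2-3 coregulator peptide after a 2 h room-temperature incubation.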
Sfp PPTase inh: Sfp phosphopantetheinyl transferase inhibition. Biochemical Sfp PPTase activity, qHTS. AID 1490. 310,000 tested, 3.5% active. Potency, µM, for inactives: largest response in the series, negative = inhibition, usual class: inhibitors. Q9F4F7;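 note: the enzyme is Sfp with the accession as filed and its product quenches rhodamine fluorescence; 0% = enzyme reaction without inhibitor and -100% = no enzyme wells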
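Fluorescence-quenching assay with 15 nM Sfp, 5 uM rhodamine-CoA and 12.5 uM BHQ-2-labelled ybbR peptide in pH 7.6 Hepes/MgCl2 buffer. Enzyme was pre-incubated with compound for 15 min at room temperature. Rate was taken from the 30-min fluorescence change (525/598 nm).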
rTrxR1 inhibitor: blocks rat thioredoxin reductase 1. O89049. recombinant rTrxR1, NADPH fluorescence consumption, selenite substrate. Potency, µM (series often up to 114 µM), without a hit: at the top dose activity change, negative = inhibition, hits mostly inhibitors. 390,000 tested, 1% active. AID 588453; note: nearly all actives have a fitted effect of over 65% in size
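Rat TrxR1 (90 nM in the dispensed reagent) was pre-reduced with 400 uM NADPH for 5 min at room temperature, then incubated with compound for 15 min. After 400 uM selenite was added, NADPH fluorescence (Ex 340/Em 450 nm) was followed for 8 min.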
Active calls of the source: *; ? = inconclusive; / = no result shown; ! = not confirmed by another sample; [ ] = dose if it differs, or a comment. In the library only some 5.2% were active in any assay of this set; here they are far more common. Calls come from the whole dose curve; as a rule, active = well fitted curve in the direction sought with a large enough effect; inconclusive = small, poorly fitted or top-dose-only effect, or another doubt; inactive = no such curve, though single readings can be large; an effect the other way counts as inactive or inconclusive. Unless noted, % is set by controls: 0 for no effect and ±100 for the full control effect; potency is the fitted concentration of half-maximal effect.

SMILES	IDH1 R132H inh	PLK1 PBD block	TrxR1 substrate	VDR inh	Sfp PPTase inh	rTrxR1 inhibitor
COc1cc(/C=C/C(=O)Nc2cc(S(=O)(=O)N3CCOCC3)ccc2N2CCCC2)cc(OC)c1OC	-12%	6.7µM*	-7%	?	28µM*	-2%
Cn1c(=O)c(-c2cccs2)nc2cnc(Oc3ccccc3)nc21	/	/	/	?	9%	/
CC[C@@H](c1ccccc1)n1c(=O)n2n(c1=O)[C@H]1[C@H](O)[C@H]3O[C@@H]3/C(=N/OC[C@@H](O)COCc3ccco3)[C@@H]1CC2	/	/	/	/	34%	/
CCc1nc2ccc(C(=O)NCc3ccc(C)o3)cc2nc1CC	-6%	-10%	-2%	-5%	5%	9%
CCOc1ccc(-n2c(N)c(C(=O)NCc3ccco3)sc2=S)cc1	7%	21µM*	-10%[57.1 µM]	?	13µM*	-29%[57.1 µM]
Cn1c(SCC(=O)Nc2cccc(F)c2)nc2c(c1=O)SCC2	3%	-1%	-8%	0%	12%	-11%
C=C1C(=O)N(C)CCC1C(CC)C(=O)OC (configuration not stated)	0%	0%	/	/	/	/
O=c1c(Br)ccc(Br)cc1Br	?	0.53µM*	13%[11.4 µM]	10µM*	/	0.2µM*
CCCCn1c(N)c(N(CCOC)C(=O)c2oc3ccc(OCC)cc3c2C)c(=O)[nH]c1=O	-1%	-5%	-7%	-15%	/	-16%
CC1CCN(CCOc2cc(Cl)ccc2Cl)CC1	12%	-8%	7%	-2%	-14%	23%
Cc1ccc(C2C(C#N)=C3N=C(N)c4ccccc4N3C3=C2C(=O)CCC3)cc1 (configuration not stated)	-9%	-1%	-3%	2%	-14%	-3%
O=C1c2cccc3cccc(c23)C(c2nc3ccccc3[nH]2)N1C1CC1 (configuration not stated)	/	-14%	/	/	/	/
CCc1c(C)nc2cc(-c3ccc(OC)c(OC)c3)nn2c1N1CCC(C)CC1	3%	-5%	-8%[11.4 µM]	24%	4%	-6%[11.4 µM]
CCOC(=O)c1cc(CC)sc1NC(=O)c1ccc2c(c1)OCCO2	3%	21µM*	73%	-18%	?	64%
Cc1c(C(N)=O)nnn1-c1ccc(Br)cc1	-3%	/	4%	8%	/	17%
CCCCC1=CC2=CC(=O)C(C)(OC(=O)C3CCCC3)C(=O)C2=CO1 (configuration not stated)	-12%	?	-9%	-18%	71µM*!	-45%
CCN1C(=O)CS/C1=N\S(=O)(=O)c1ccc(Cl)cc1	27%	-6%	0%[57.1 µM]	-6%	2%	10%[57.1 µM]
c1ccc(CNc2ncnc3ccc(-c4ccoc4)cc23)cc1	/	/	/	25µM*	0%	/
COc1ccc(S(=O)(=O)N2CCC(C(=O)N3CCCC3)CC2)cc1	6%	-2%	3%[57.1 µM]	12%	3%	-13%
O=C(O)/C(=C\c1ccc2ccccc2c1)c1cccc2ccccc12	-3%	21µM*	-11%	-29%	/	-18%
COc1ccc(C(C)=O)cc1COC(=O)Cc1cc(OC)c(OC)c(OC)c1	-8%	-22%	4%	-1%	11%	40µM*
Cc1ccccc1-c1n[nH]c(=S)n1/N=C/C=C/c1ccco1	3%	?	-6%	71µM*	-21%	4µM*
O=C1/C(=C\c2ccccc2)CCC/C1=C/c1ccccc1	3%	-9%	-13%	?	/	?
C=CCn1c(SCc2nc3sc(C(=O)O)c(C)c3c(=O)[nH]2)nnc1-c1ccccc1	-2%	-24%	-7%	-16%	12%	6%[57.1 µM]
CCOC(=O)c1cc2c(N)c(C(=O)c3ccc(Br)cc3)sc2[nH]c1=O	-4%	-8%	-2%	6%	28µM*	1%
SMILES	IDH1 R132H inh	PLK1 PBD block	TrxR1 substrate	VDR inh	Sfp PPTase inh	rTrxR1 inhibitor
C=CC(C)(C)c1c(O)c(CC=C(C)C)c(O)c2c(=O)c3ccc(O)c(O)c3oc12	?	7%	-3%	9%	/	9%
CCOc1ccccc1NC(=O)CSc1ccc(-c2sc(C)nc2C)nn1	8%	?	-5%	1%	-7%	-7%
CC(C)=CCc1c(O)ccc2c1OC(c1ccc(O)c(O)c1)CC2=O (configuration not stated)	-14%	4%	3%	-13%	2%	-6%
Cc1ccc(C(=O)OCC(=O)NC(=O)c2cccn2C)cc1[N+](=O)[O-]	-4%	27µM*	2%	?	8%	18%
Nc1nc2c(nc(Br)n2C2OC(CO)C(O)C2O)c(=O)[nH]1 (configuration not stated)	/	/	/	9%	3%	/
C=CC(=O)Nc1sc2c(c1C(N)=O)CCCC2	16%	-10%	-5%	9%	/	?
CC(=O)N[C@@H](CSC/C=C(\C)CC/C=C(\C)CC/C=C(\C)CCC=C(C)C)C(=O)O	/	/	/	35µM*!	15%	/
N=C1/C(=C\c2ccc(-c3cccc(Cl)c3)o2)C(=O)N=C2SC=C(c3ccccc3)N12	0%	-21%	-1%[57.1 µM]	?	6.3µM*	-19%[57.1 µM]
O=C(NC(=S)Nc1cccnc1Cl)c1ccco1	-4%	27µM*	-9%	0%	-29%	-22%
COc1cc(S(=O)(=O)Nc2ccc(C)cc2)ccc1N=Cc1c(C)c(C#N)c(=O)n(C)c1O	8%	?	-2%[57.1 µM]	22%	8%	7%[57.1 µM]
CN1CCCc2cc(/C=C/c3ccnc4ccccc34)ccc21	/	/	-1%	/	/	-16%
C[C@@H]1[C@H](c2ccccc2)OCCS(=O)(=O)N1Cc1ccccc1F	/	/	-6%	/	/	12%
Cc1c2ccccc2nc2c(F)c(NCCO)c(F)c(F)c12	0%	6.7µM*	-2%	?	?	?
O=C(O)Cn1cnc2c(=S)nc[nH]c21	-3%	-2%	0%	-11%	8.9µM*	-21%
c1ccc(-c2cccc(N3CC4(CCNCC4)C3)c2)cc1	/	/	/	?	-7%	/
CC1(C)SCC(C(=O)O)NC1=O (configuration not stated)	2%	21µM*	9%[57.1 µM]	-10%	0%	12%
CCCOCC1CC(CCc2nc(=S)[nH][nH]2)C(=O)O1 (configuration not stated)	4%	-2%	-3%	?	56µM*	-29%
Cc1ccc(C(=O)NCc2ccco2)cc1S(=O)(=O)Nc1cccc(C)c1C	10%	-9%	-5%	7%	-11%	79µM*
CCc1nc(N2CCN(C(=O)c3ccccc3)CC2)c(C#N)c2c1COC(C)(C)C2	-3%	24µM*	42%[57.1 µM]	2%	-2%	-16%[57.1 µM]

Compound activity from PubChem.
